From publication PMC10726135, “HNF4α isoforms regulate the circadian balance between carbohydrate and lipid metabolism in the liver”
In all, about 18,000 sequences were measured (“log2 normalized intensity”: median about 0.36, highest 2% from about 7.3 on). Many of the other results were omitted from the sample, so the highest values are more common in it than they were.

target: T1, HNF4alpha8 (COS-7 nuclear extract) (Homo sapiens, UniProt P41235-5 1-452); assay: protein-binding microarray; COS-7 nuclear extract on double-stranded Agilent 4x180k PBM; binding buffer, salt, pH and temperature not given in the material; high values mean tight binding; conditions: chain copies: 2; label: 3' end of strand 1 on the slide; dsDNA, one strand shown
T1 sequence: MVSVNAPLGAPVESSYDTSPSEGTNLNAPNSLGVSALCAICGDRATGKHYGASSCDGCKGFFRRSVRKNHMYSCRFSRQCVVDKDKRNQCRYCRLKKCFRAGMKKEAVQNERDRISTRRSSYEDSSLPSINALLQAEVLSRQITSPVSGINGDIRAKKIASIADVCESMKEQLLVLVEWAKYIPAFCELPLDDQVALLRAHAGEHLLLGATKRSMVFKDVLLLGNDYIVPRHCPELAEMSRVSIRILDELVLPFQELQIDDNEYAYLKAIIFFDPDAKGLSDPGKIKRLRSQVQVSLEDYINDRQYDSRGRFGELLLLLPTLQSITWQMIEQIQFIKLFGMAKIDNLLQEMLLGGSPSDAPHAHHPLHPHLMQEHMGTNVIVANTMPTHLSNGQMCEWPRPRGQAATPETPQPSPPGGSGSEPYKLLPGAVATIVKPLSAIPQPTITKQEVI
Procedure, shortened: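 Double-stranded oligonucleotides of ~60 nt, representing ~44,000 test sequences in quadruplicate, made up a custom Agilent SurePrint G3 4x180k array. Nuclear extracts from COS-7 cells transiently transfected by CaPO4 with a human HNF4α isoform expression vector were applied, and bound HNF4α was imaged at 2-µm resolution on an Agilent G2565CA scanner. Binding signal refers to the background-corrected, normalized gProcessedSignal output of Agilent software.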

Sequence	binding signal [log2 normalized intensity]
TACAGGGAGCTATTCTTTAACCAGAGTCTAGCCTAGGGAGATTAGAGTATCGGTCGA	-0.822
TGCCTGCAGGAGAGAGCAAAGTCCACGCATGCCTAGGGAGATTAGAGTATCGGTCGA	6.82
AACATCATAGAGTGTACTTATGCAGACCTGGCCTAGGGAGATTAGAGTATCGGTCGA	0.968
CTGATTTAGCTATTTGACCTTCGGCCTCAAGCCTAGGGAGATTAGAGTATCGGTCGA	8.73
CCTTGCTATGGAGTGGACTTTGGCTTATGCGCCTAGGGAGATTAGAGTATCGGTCGA	7.08
TGTGATGTGAAGAGTGTGGACTTTCACCTCGCCTAGGGAGATTAGAGTATCGGTCGA	8.92
CTTGTCTTATCAGCAGGGTCTTTTTGACCTGCCTAGGGAGATTAGAGTATCGGTCGA	4.79
TGTGTCAAAGGTCACTTAGTCCCTAAGTCTGCCTAGGGAGATTAGAGTATCGGTCGA	5.26
CAGCTGTTATCTCTTTTGTGATAGAATGAAGCCTAGGGAGATTAGAGTATCGGTCGA	1.89
GACTCATCTCCAAACGAGACTTTGGACTTTGCCTAGGGAGATTAGAGTATCGGTCGA	9.58
TTAGAGAAAGGGTCAAAGGTTAAGCCATTGGCCTAGGGAGATTAGAGTATCGGTCGA	6.33
TTCTCTCTTGGACTCTTGGACTCCCTGAAGGCCTAGGGAGATTAGAGTATCGGTCGA	5.73
AAAGAGCCATGGACTGCTGACCTTTGAACCGCCTAGGGAGATTAGAGTATCGGTCGA	9.59
TCTTATGTCCCTCCTGACCTTTGGACTTGAGCCTAGGGAGATTAGAGTATCGGTCGA	10.6
TCAGAGGAATGTCTGACCAACCTGTCCAAAGCCTAGGGAGATTAGAGTATCGGTCGA	-0.555
CTGGGATGAGATACCCATTCACATGACCTTGCCTAGGGAGATTAGAGTATCGGTCGA	3.92
GCCCCTGGCTGGGCCCTGACCTCAAGTGACGCCTAGGGAGATTAGAGTATCGGTCGA	2.6
CCTCTGTCTCTCAGGCACAGCTCGACCTTTGCCTAGGGAGATTAGAGTATCGGTCGA	6.7
GGCTCTCCCGGGGCGGGGGTGACCAGATTAGCCTAGGGAGATTAGAGTATCGGTCGA	1.07
CAAGGAAAGATAAATAGTGACAAATTGTATGCCTAGGGAGATTAGAGTATCGGTCGA	-0.0347
GGCATTAATTCTTCTTTGAAAGTTTGGTGGGCCTAGGGAGATTAGAGTATCGGTCGA	1.65
CTCCTGACCTTTGGACTTGATAGAGTTTAAGCCTAGGGAGATTAGAGTATCGGTCGA	8.25

Sequence	binding signal [log2 normalized intensity]
ATCTTATCAGCAAGGGCATTTGCGTAGGCTGCCTAGGGAGATTAGAGTATCGGTCGA	-0.794
TTTGAACACCTCTTCTTTCTTCTCTGGTACGCCTAGGGAGATTAGAGTATCGGTCGA	1.8
GACATGCAGTATGGGGACTTTGGACTCCTGGCCTAGGGAGATTAGAGTATCGGTCGA	8.41
CCCTCCCTAAATCCAGAGGTATTTGGCCCAGCCTAGGGAGATTAGAGTATCGGTCGA	1.83
GGGAAGCTGTGTGAAGTGACTTGCCCTGTTGCCTAGGGAGATTAGAGTATCGGTCGA	2.3
CTCTAACCACTTTGAAATAGTGACCTCTGCGCCTAGGGAGATTAGAGTATCGGTCGA	5.01
GTTTTACAAACACAATGGAAGGCTGTATGTGCCTAGGGAGATTAGAGTATCGGTCGA	0.119
GAACTGAAAGAGACCTTTGACATCACCTAAGCCTAGGGAGATTAGAGTATCGGTCGA	2.77
TCAGGCACAGCTCGACCTTTGACCTTCGGCGCCTAGGGAGATTAGAGTATCGGTCGA	10.9
CACTTCCCGAGTGAGGCAATGCCTCGCCCTGCCTAGGGAGATTAGAGTATCGGTCGA	-0.664
TGGAATCCAAAGTATTTTCTGTCTAGGTGCGCCTAGGGAGATTAGAGTATCGGTCGA	0.637
TGTTTGAGTTCCAAAGTCCATGTTCATAACGCCTAGGGAGATTAGAGTATCGGTCGA	5.66
GTTATCTAATGGAGAGGATGGGGACAAAGGGCCTAGGGAGATTAGAGTATCGGTCGA	2.55
GCTAGACTTGGACCAGCTTTTGGAAGGACTGCCTAGGGAGATTAGAGTATCGGTCGA	0.0118
GCCACGGTCAGCAATGTGGACTTTGTCCTGGCCTAGGGAGATTAGAGTATCGGTCGA	10.2
AAGACAGGGGCTATTTCTGACCTTTGCACCGCCTAGGGAGATTAGAGTATCGGTCGA	10.2
CTGCTGGTTTTTGTCAAAGATAGTTGTAGTGCCTAGGGAGATTAGAGTATCGGTCGA	1.62
AAGGTCACTAATTGGAAGCTCTTTCCCTCCGCCTAGGGAGATTAGAGTATCGGTCGA	0.732
CTAGGCAATCCCATGACCTTTGTACTAATGGCCTAGGGAGATTAGAGTATCGGTCGA	8.3
AACCAAGATAGTGACGGAGGTGACCTTTGGGCCTAGGGAGATTAGAGTATCGGTCGA	7.34
TCTACTCCCTGTTCTTACACCTGCTCCCCTGCCTAGGGAGATTAGAGTATCGGTCGA	2.97
CCAGAGCCTCCAAAGTCCGCTTGCCTGAGGGCCTAGGGAGATTAGAGTATCGGTCGA	-0.939

Sequence	binding signal [log2 normalized intensity]
GTGGGAGAAAGCTTTGGACTTTGGGCTGTGGCCTAGGGAGATTAGAGTATCGGTCGA	6.47
GAAAATATTTCTCTGAACTTTGACCTATAGGCCTAGGGAGATTAGAGTATCGGTCGA	9.31
TTTGGAATTCCCTGCAAGGACAAAGGTCATGCCTAGGGAGATTAGAGTATCGGTCGA	7.71
AAAGCTGGCTGGCGGCTAGTGTACAGGTGAGCCTAGGGAGATTAGAGTATCGGTCGA	0.565
ACAAAGATCATAAATGCCTCCCCCTCTTTAGCCTAGGGAGATTAGAGTATCGGTCGA	3.85
AGGTACTGGTAGCCTGGGCCCCAGGGGACGGCCTAGGGAGATTAGAGTATCGGTCGA	-0.625
ACTGCTCCAGTGGACATTGGCCCTTTGACCGCCTAGGGAGATTAGAGTATCGGTCGA	6.76
ATGTGCCCTTTGGACAGAAATATCAGCAAGGCCTAGGGAGATTAGAGTATCGGTCGA	3.43
TCATGGCTCACTGCACCTTGACCTCCTGGGGCCTAGGGAGATTAGAGTATCGGTCGA	5.78
GAAGGAGAGTGACCTCTGCTTGAAGGCATTGCCTAGGGAGATTAGAGTATCGGTCGA	1.78
CCCCCAGTGGAATGTGCCCTTTGACCTCTCGCCTAGGGAGATTAGAGTATCGGTCGA	10.3
TTCCCCTCCCTTCCACCTTTGCCCTCCAAAGCCTAGGGAGATTAGAGTATCGGTCGA	6.42
CGCTGCGGGTCACGTGCCGCTGCGGGTCACGCCTAGGGAGATTAGAGTATCGGTCGA	2.61
CACCACTAGGAAACTGACCTTTGCTCATGAGCCTAGGGAGATTAGAGTATCGGTCGA	7.58
GACTGACCTTTGATCATTTGAGGGTGACACGCCTAGGGAGATTAGAGTATCGGTCGA	6.1
AGCAGCATAAAGGACTTTCAACCCTGTGATGCCTAGGGAGATTAGAGTATCGGTCGA	3.89
TTCATTGCACTTTGCCCTCTCTTCAGCACCGCCTAGGGAGATTAGAGTATCGGTCGA	6.34
CTGCCTGCTTGGCCTCTCCACTTGGGTATCGCCTAGGGAGATTAGAGTATCGGTCGA	-0.182
GCTTTTGGAAGGACTTCGAATGGTATGCTAGCCTAGGGAGATTAGAGTATCGGTCGA	-0.468
AGCTTGCTCTCACCAGCTTCTTCTCTTTGAGCCTAGGGAGATTAGAGTATCGGTCGA	-0.143
CCATACCTCTTGCGTGTTATCTATGGAACAGCCTAGGGAGATTAGAGTATCGGTCGA	1.67
TTATCTTGGTGCCTGCAGAGCCTCCCCATTGCCTAGGGAGATTAGAGTATCGGTCGA	2.69

Sequence	binding signal [log2 normalized intensity]
AATGTGCCCTTTGACCTCTCTCTCCTAACTGCCTAGGGAGATTAGAGTATCGGTCGA	7.21
CCCAGGGACTTTGGCCTTACTTGGCCTGTTGCCTAGGGAGATTAGAGTATCGGTCGA	3.01
AAATGTACTGGATATAGCCAGATGTCCTTTGCCTAGGGAGATTAGAGTATCGGTCGA	2.37
TTCAGTCTTTGTCTTAGCCTGCTCTTTTCCGCCTAGGGAGATTAGAGTATCGGTCGA	1.12
GCCTCTCTGTGCTGGAACTTGCTTCCTTATGCCTAGGGAGATTAGAGTATCGGTCGA	1.37
AAAGATTGCAGCAAGGAATTCAACCCTTGTGCCTAGGGAGATTAGAGTATCGGTCGA	2.23
TGTGAAGAGTGTGGACTTTCACCTCCACCAGCCTAGGGAGATTAGAGTATCGGTCGA	6.7
GAGGTGGGCCCAGGGTTCTCTGTGACCTTTGCCTAGGGAGATTAGAGTATCGGTCGA	7.62
ACCCAGGTGTGTTGCAACTTTGACTATAGCGCCTAGGGAGATTAGAGTATCGGTCGA	0.342
TCTCGCTGCTTCGGCCTTTGACCTCGTGATGCCTAGGGAGATTAGAGTATCGGTCGA	7.09
TAGGTACTATTATTAGAGTCCCTTTTTTAGGCCTAGGGAGATTAGAGTATCGGTCGA	0.509
TTTGGACCTGGCCTGCGGGGTCAGGCCGTGGCCTAGGGAGATTAGAGTATCGGTCGA	2.71
TCAGCCTTAACTCAAAAGGCCAAAGTCCAAGCCTAGGGAGATTAGAGTATCGGTCGA	9.11
CAAACGAGACTTTGGACTTTGGACTTGGGAGCCTAGGGAGATTAGAGTATCGGTCGA	10.9
CTGGCAGCACCTGAAGAATTTGGACTTTGCGCCTAGGGAGATTAGAGTATCGGTCGA	8.33
CTGATGCCCTTTGGATTTAGGCAGTTTTTGGCCTAGGGAGATTAGAGTATCGGTCGA	2.92
ATGCTATCTCCCAGTTCTTTTGACCTTTGCGCCTAGGGAGATTAGAGTATCGGTCGA	8.5
AGTCCAAAGGTCTGAGAACCAAGAGAGCCAGCCTAGGGAGATTAGAGTATCGGTCGA	1.62
ATGTGACCTTTTGGACCACAGAGTGACCTGGCCTAGGGAGATTAGAGTATCGGTCGA	5.66
